# Compounds with a hit are over-represented: about 2.3% of the library has one in this group of screens.
# CHO-K1 Ca antag: M1 antagonist counterscreen hit in parental CHO-K1 cells | ATP-induced calcium, Fluo-8 fluorescence | inhibition, % at 3 µM | 360,000 tested, 0.6% active;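 active means inhibition above a per-plate cutoff, the plate's mean sample inhibition plus 3 SD, cut at about 24% in these data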
# M1 ag parental: counter-screen for M1 agonists: effect in parental CHO-K1 cells; Fluo-8 calcium fluorescence; scaled to maximal ATP response, vehicle zero; activation, % at 3 µM; 360,000 tested, 0.48% active; AID 602248, 2012; in the data active means activation above about 15%;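 further: untransfected CHO-K1 host cells lacking M1 receptor as counterscreen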
# CHO-K1 Ca PAM: nonselective calcium activators in parental CHO-K1 cells, primary screen, counter-screen for M1 PAM project, cell-based, Fluo-8 calcium fluorescence, full deck, 1536-well. ATP EC20; 0% at ATP EC20, 100% at ATP max. activation, % at 3 µM. 360,000 tested, 0.02% active;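 active means activation above the run cutoff, the mean activation of all test compounds plus 3 SD, cut at about 40% in these data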;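 further: peak over basal fluorescence ratio in a 140 s read after ATP addition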
# M1 PAM: human M1 muscarinic receptor positive allosteric modulators, primary screen, CHO-K1 cells, Fluo-8 calcium fluorescence, 1536-well; Muscarinic acetylcholine receptor M1 (Homo sapiens), P11229; CHO-K1 hM1, ACh EC20; 0% = ACh EC20, 100% = maximal ACh; activation, % at 3 µM; 360,000 tested, 0.088% active; AID 588819, 2011; in the data active means activation above about 19%, passing the limit was not always enough
# Target sequence (P11229 whole entry, looked up): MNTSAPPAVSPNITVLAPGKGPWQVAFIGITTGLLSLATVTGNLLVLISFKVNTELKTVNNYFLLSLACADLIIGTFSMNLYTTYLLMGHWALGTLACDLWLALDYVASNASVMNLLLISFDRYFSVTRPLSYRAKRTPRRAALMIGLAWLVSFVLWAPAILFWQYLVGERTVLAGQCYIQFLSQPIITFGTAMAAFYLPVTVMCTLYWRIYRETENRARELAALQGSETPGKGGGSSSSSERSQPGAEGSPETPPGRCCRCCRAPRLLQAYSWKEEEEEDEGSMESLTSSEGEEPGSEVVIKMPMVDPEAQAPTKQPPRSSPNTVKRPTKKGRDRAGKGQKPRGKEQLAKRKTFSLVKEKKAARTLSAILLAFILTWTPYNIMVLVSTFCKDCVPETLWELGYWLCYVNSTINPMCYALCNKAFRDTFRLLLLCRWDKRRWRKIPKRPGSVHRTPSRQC
# M1 antag: human M1 muscarinic receptor antagonists, primary screen, CHO-K1 cells, Fluo-8 calcium fluorescence, 1536-well; 360,000 tested, 1.3% active; CHO-K1 hM1, ACh EC80 antagonist; inhibition, % at 3 µM; Muscarinic acetylcholine receptor M1 (Homo sapiens), P11229;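 active means percent inhibition above its own plate's cutoff, namely the mean of that plate's compound wells plus 3 SD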;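 further: peak over basal fluorescence ratio during 140 s after agonist addition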
# CHRM1 agonist: human M1 muscarinic receptor agonists, primary screen, Fluo-8 calcium fluorescence, CHO-K1 cells, HTS. Muscarinic acetylcholine receptor M1 (Homo sapiens), P11229. CHO-K1 hM1, agonist mode; 0% DMSO, 100% acetylcholine EC100. activation, % at 3 µM. 360,000 tested, 0.33% active;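 active means activation above the run's mean compound activation plus 3 SD, cut at about 16% in these data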;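 further: peak over basal fluorescence ratio within a 140 s kinetic read after compound addition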
# A number is an active result; n = inactive.
SMILES,CHO-K1 Ca antag,M1 ag parental,CHO-K1 Ca PAM,M1 PAM,M1 antag,CHRM1 agonist
COc1ccc(NS(=O)(=O)c2ccc(C(=O)N(C)Cc3cccs3)cc2)cc1,n,20,n,n,n,25
COc1cccc(S(=O)(=O)NCc2ccc(C(=O)Nc3ccc(Cl)c(Cl)c3)cc2)c1,n,n,n,n,n,n
CC(C)(O)c1ccc2c(c1)CCC1C(C)(C(=O)O)CCCC21C (stereo not drawn),n,n,n,n,n,n
COc1ccc(/C=C/C(=O)NC(=S)N2CCSCC2)cc1,n,n,n,n,n,n
Cc1c(Br)c([N+](=O)[O-])nn1C(C)C(=O)NCc1ccco1 (stereo not drawn),n,n,n,n,n,n
N#CCc1nn(Cc2ccc(F)cc2)c(=O)c2ccccc12,n,n,n,n,n,n
COc1cc(/C=C2\SC(=S)N(NC(=O)c3cccc(O)c3)C2=O)ccc1O,n,n,n,n,n,16
Nc1c(C(=O)C2CC2)sc2nc(-c3cccs3)cc(C(F)(F)F)c12,n,n,n,n,n,19
Cc1cc2c(cc1C)N(C(=O)CSc1nncn1C)C(C)(C)c1ssc(=S)c1-2,n,n,n,n,n,n
Cc1cccc(/C=N/NC(=O)c2ccc(Br)cc2)c1,n,17,n,n,n,n
COC(=O)C1=C(C)OC(N)=C(C#N)C1c1cc2cc(C)ccc2nc1Cl (stereo not drawn),n,n,n,n,n,24
COCCCN1CN(S(=O)(=O)c2ccc(C)cc2C)c2nc3ccccc3nc21,n,n,n,n,n,n
Cc1[nH]c(-c2ccc(F)cc2)cc1C(=O)N1CCN(c2ccccc2F)CC1,n,n,n,n,n,n
O=c1[nH]nc(Br)c(=O)n1C(c1ccccc1)c1ccccc1,n,26,n,n,n,19
Cc1cc([N+](=O)[O-])ccc1NCc1ccc2c(c1)OCCO2,n,n,n,n,n,n
COc1ccccc1Cc1c(-c2cccc(Cl)c2)nc2ccc(C)cn12,n,n,n,n,n,n
O=C(COc1ccc(-c2ccccc2)cc1)NNC(=O)NC1CCCCC1,n,n,n,n,33,n
Nc1nc(-c2nc3ccccc3[nH]2)cs1,32,n,n,n,n,n
COC(=O)c1ccccc1NC(=O)CCc1ccccc1,24,n,n,n,n,n
CCCCC[C@@H]1[C@H]2[C@H]3C(=O)N(c4ccccc4)C(=O)[C@H]3CC(=O)[C@H]2[C@H](c2ccccc2)N1S(=O)(=O)c1ccc(C)cc1,n,n,n,n,n,n
COc1ccc2nc(N/C(N)=N/S(C)(=O)=O)nc(C)c2c1,n,n,n,n,n,n
CN(C)S(=O)(=O)c1ccc2c(c1)nc(CCC(=O)O)n2C,n,n,n,n,n,n
Cc1cccc(NC(=O)CN2C(=O)c3ccccc3S2(=O)=O)n1,n,n,n,n,n,n
CC(C)CC(=O)Nc1nnc(S(=O)(=O)N2CCc3ccccc32)s1,29,n,n,n,n,n
Cc1ccc(NC(=O)COC(=O)[C@H](C)NC(N)=O)c(C)c1,n,n,n,n,n,n
SMILES,CHO-K1 Ca antag,M1 ag parental,CHO-K1 Ca PAM,M1 PAM,M1 antag,CHRM1 agonist
CCNC(=O)N(C)c1c(CC)nc2ccc(C(=O)Nc3cccc(OCC(=O)N(C)C)c3)cn12,n,n,n,n,32.1,n
CC(C)[C@H](NC(=O)c1c(F)cccc1F)C(=O)Nc1cccc(Br)c1,n,19,n,n,n,n
CN(CC(=O)Nc1ccc(F)cc1)C(=O)CN1C(=O)NC(CCc2ccccc2)C1=O (stereo not drawn),n,n,n,n,n,n
COc1ccc(C)cc1S(=O)(=O)NCCN1CCOCC1,n,n,n,n,n,n
CN1CCC(Oc2ccccc2Sc2ccccc2)CC1,n,n,n,n,100,n
Cc1c(N2C(=O)c3ccc(Br)cc3C2=O)c(=O)n(-c2ccccc2)n1C,n,n,n,n,73.8,n
CC1CC(C)CN(c2nc3c(c(=O)[nH]c(=O)n3C)n2CCCSc2nc3ccccc3s2)C1 (stereo not drawn),n,n,n,n,n,n
COc1ccc(NC(=O)c2cccnc2)c(OC)c1,27,n,n,n,n,n
Cc1onc(-c2ccccc2)c1C(=O)Nc1ncc([N+](=O)[O-])s1,n,16,n,n,n,n
CC(O)CNc1nc(N)[nH]c(=O)c1N=Nc1ccccc1 (stereo not drawn),n,n,n,n,n,n
CCN(CC)c1ccc(C(=O)O)cc1,25,n,n,n,n,n
CC(=O)CC(=O)Nc1ccn(-c2ccccc2)n1,27.2,n,n,n,n,n
c1ccc(C(Cc2nc(-c3ccncc3)no2)c2ccccc2)cc1,n,n,n,n,24,n
CC(=O)Nc1ccc(NC(=O)COc2cccc3ccccc23)cc1,n,n,n,n,n,n
CN(C)[C@H]1CCN([C@H]2CS(=O)(=O)N[C@@H]2COCc2ccccc2)C1,n,n,n,n,n,n
Cc1ccc(S(=O)(=O)N2CCCC(C(=O)NCCc3ccc4c(c3)OCO4)C2)cc1 (stereo not drawn),24,n,n,n,n,n
CC(C)C(=O)NC(=S)Nc1ccc(S(=O)(=O)Nc2nccs2)cc1,n,16.3,n,n,n,n
COc1cc(C(C)=O)ccc1OCC(=O)Nc1ccc(S(=O)(=O)N2CCCCC2)cc1,n,n,n,n,n,n
CSc1ccc(S(=O)(=O)NCC(=O)OCC(=O)N2CCCCC2C)cc1[N+](=O)[O-] (stereo not drawn),n,n,n,n,n,n
Cc1ccc(OCC(=O)NNC(=S)NC(=O)C2CC2)c(C)c1,n,n,n,n,n,n
CC(C)C[C@H](NC(=O)[C@@H]1Cc2ccccc2CN1)C(=O)Nc1ccc(C(C)C)cc1,n,n,n,n,n,n
Cc1nn(CC(=O)NCCc2ccco2)c(=O)c2nn(-c3ccccc3)c(C)c12,n,n,n,n,n,n
COc1ccccc1Cn1c(=S)[nH]c2cc(C(=O)N3CCC(C(N)=O)CC3)ccc2c1=O,n,n,n,n,n,n
O=C(Nc1ccc(Nc2ccccc2)cc1)c1ccc(Cl)c([N+](=O)[O-])c1,n,n,n,n,32,n
O=Cc1cn(-c2ccccc2)nc1-c1ccccc1,n,n,n,n,n,n
CC(=O)c1cccc(OCc2cc(C(=O)N(C)Cc3cnccn3)no2)c1,n,n,n,n,n,n
COc1ccc(NCC(=O)N/N=C/C=C\c2ccccc2)cc1,n,n,n,n,n,n
Clc1cccc(Cl)c1C[n+]1ccc2ccccc2c1,n,n,n,n,31,n
CCOC(=O)c1nn(-c2ccc(F)cc2)c(=O)c2c(N)scc12,n,n,n,n,n,n
CC(Oc1ccc(Br)cc1)C(=O)Nc1ccc(S(=O)(=O)Nc2nccs2)cc1 (stereo not drawn),n,n,n,n,n,n

# Bioassay records (PubChem BioAssay)
